Laboratory results reported in PubChem BioAssay AID602340 (Broad Institute, 2012).
Hit rate of the full screen: of about 330,000 compounds, about 2,600 (0.79%) were called active. Many of the other results were omitted from the sample, so actives are more common in it than they were. Values without a mark were called inactive.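 How the source made its calls: active means mean ATP rescue above about 67%, or every replicate alone reaching that limit (limit read from the data, passing the limit was not always enough); inconclusive means no clear call, values can overlap the other calls; inactive means mean under the limit and some replicate under it.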

Assay: protection of differentiated C2C12 cells from simvastatin – single point, plate reader, primary screen (AID 602340);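 further: myotubes were challenged with 10 µM simvastatin during compound exposure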
Details: C2C12 myotubes + simvastatin, ATP luminescence, 48 h; at 7.49 µM; stronger effect = higher value

| SMILES | rescue of ATP level |
| --- | --- |
| CCn1cc(CN2CCCC(C(=O)c3cccc(C(F)(F)F)c3)C2)cn1 (stereo not given) | -1.69% |
| Cc1cc(OCc2cc(C(=O)O)oc2C)c2c3c(c(=O)oc2c1)CCCC3 | 23.5% |
| O=C(O)[C@H]1[C@H](CO)[C@H]2Cn3c(ccc(-c4ccccc4)c3=O)[C@@H]1N2S(=O)(=O)c1ccccc1F | 21.2% |
| CCN1CCN(C(=O)Cc2coc3cc(C)cc(C)c23)CC1 | 104% (active) |
| COc1cccc(-c2ccc3n(c2=O)C[C@H]2[C@H](CO)[C@@H](C(=O)O)[C@@H]3N2C(=O)c2cnccn2)c1 | 13.9% |
| COc1cccc(C(c2nnnn2-c2ccc3c(c2)OCCO3)N2CCC3(CC2)C(=O)NCN3c2ccccc2)c1OC (stereo not given) | -28% |
| COc1ccc(C(=O)C2CN(C)CC2C(=O)c2ccc(OC)cc2)cc1 (stereo not given) | 152% (active) |
| Cc1ccc(C2CN(C)CC2C(=O)c2ccc(F)cc2)cc1 (stereo not given) | -5.74% |
| COc1ccc(C(=O)CC2C(=O)N(C)C(=O)N(C)C2=O)cc1 | -12% |
| COc1ccccc1CN1CCN(C(=O)Cc2ccccc2)CC1 | -9.85% |
